From PubChem BioAssay (EPA / NIEHS)
Active and inactive are the calls of the source. The calls were made as follows: active = hit-call score of the fitted dose curve at least 0.9, where 1 is the maximum; inactive = score below 0.9.

Assays:
[1] = BSK_CASM3C_SRB: Viability Assessment in the BioMAP Diversity Plus: CASM3C Assay (AID 2283050); conditions: primary human coronary artery smooth muscle cells;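 also: total protein by SRB staining as cytotoxicity measure in parallel cultures; cells exposed to compound for 24 h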
[2] = read-out: Thrombomodulin, THBD (gene 7056); assay: BSK_CASM3C_Thrombomodulin: BioMAP Diversity Plus: CASM3C Assay for Thrombomodulin Biomarker Activity (AID 2283051); conditions: primary human coronary artery smooth muscle cells; actives raise or lower the signal;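 also: thrombomodulin protein level measured by ELISA 24 h after dosing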
[3] = read-out: Tissue Factor, F3 (gene 2152); assay: BSK_CASM3C_TissueFactor: BioMAP Diversity Plus: CASM3C Assay for Tissue Factor Biomarker Activity (AID 2283052); conditions: primary human coronary artery smooth muscle cells; actives raise or lower the signal;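 also: cell surface tissue factor protein level read by ELISA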
[4] = read-out: Interferon-gamma inducible Protein 10 (IP10), CXCL10 (gene 3627); assay: BSK_hDFCGF_IP10: BioMAP Diversity Plus: hDFCGF Assay for Interferon-gamma inducible Protein 10 (IP10) Biomarker Activity (AID 2283053); conditions: primary human foreskin fibroblasts; actives raise or lower the signal
Outline: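 Primary foreskin fibroblasts, human; 24 h compound exposure; IP-10 by ELISA; bidirectional fit vs DMSO.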

[5] = read-out: Urokinase-type plasminogen activator receptor (uPAR), PLAUR (gene 5329); assay: BSK_CASM3C_uPAR: BioMAP Diversity Plus: CASM3C Assay for Urokinase-type plasminogen activator receptor (uPAR) Biomarker Activity (AID 2283054); conditions: primary human coronary artery smooth muscle cells; actives raise or lower the signal;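 also: cell-surface uPAR protein level quantified by ELISA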
[6] = read-out: Vascular cell adhesion molecule 1 (VCAM1), VCAM1 (gene 7412); assay: BSK_CASM3C_VCAM1: BioMAP Diversity Plus: CASM3C Assay for Vascular cell adhesion molecule 1 (VCAM1) Biomarker Activity (AID 2283055); conditions: primary human coronary artery smooth muscle cells; actives raise or lower the signal;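 also: VCAM-1 protein level quantified by ELISA on the cells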
[7] = read-out: Collagen III, COL3A1 (gene 1281); assay: BSK_hDFCGF_CollagenIII: BioMAP Diversity Plus: hDFCGF Assay for Collagen III Biomarker Activity (AID 2283056); conditions: primary human foreskin fibroblasts; actives raise or lower the signal
Outline: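 Response relative to DMSO, fitted in both directions, reflects ELISA-measured collagen III in human primary skin fibroblasts 24 h after compound addition.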

[8] = read-out: Epidermal growth factor receptor (EGFR), EGFR (gene 1956); assay: BSK_hDFCGF_EGFR: BioMAP Diversity Plus: hDFCGF Assay for Epidermal growth factor receptor (EGFR) Biomarker Activity (AID 2283057); conditions: primary human foreskin fibroblasts; actives raise or lower the signal
Outline: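 hDFCGF system, primary human foreskin fibroblasts; compound 24 h; EGFR measured by ELISA; DMSO = negative control/baseline; bidirectional fitting.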

[9] = read-out: Interleukin-8 (IL8), CXCL8 (gene 3576); assay: BSK_hDFCGF_IL8: BioMAP Diversity Plus: hDFCGF Assay for Interleukin-8 (IL8) Biomarker Activity (AID 2283058); conditions: primary human foreskin fibroblasts; actives raise or lower the signal
Outline: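 Fibroblast monolayers (human foreskin, hDFCGF) received test chemical for 24 h before ELISA detection of IL-8; either increases or decreases relative to DMSO count as activity.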

[10] = BSK_hDFCGF_Proliferation: Cell Proliferation Assessment in the BioMAP Diversity Plus: hDFCGF Assay (AID 2283059); conditions: primary human foreskin fibroblasts;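 also: curves fitted for both rise and fall of signal versus DMSO baseline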
Outline: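 Primary human foreskin fibroblasts, sub-confluent; […]; 10% TCA fix, 0.1% SRB stain, A560 total protein. Gain/loss fitted bidirectionally vs DMSO control.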

Measured: AC50

CNC(=O)Oc1cccc2c1OC(C)(C)O2
active: [8] 12.2 µM
inactive: all other assays above

CCOP(=S)(Oc1cnc(C(C)(C)C)nc1)OC(C)C (configuration not stated)
active: [2] 20 µM | [4] 29.2 µM | [10] 31.7 µM
not listed: [7]
inactive: all other assays above

COP(=O)(OC)SCn1c(=O)oc2cc(Cl)cnc21
active: [1] 24.7 µM | [2] 5.31 µM | [4] 13 µM | [5] 35.5 µM | [6] 20 µM | [9] 30.8 µM | [10] 10.1 µM
inactive: [3] | [8]

CCOP(=O)(SC(C)CC)N1CCSC1=O (configuration not stated)
not listed: [7]
inactive: all other assays above

Nc1nc(N)nc(NC2CC2)n1
not listed: [7]
inactive: all other assays above

CSc1nnc(C(C)(C)C)c(=O)n1N
active: [4] 12.7 µM | [5] 1.32 µM
not listed: [7]
inactive: all other assays above

FC(F)C(F)(F)OCC(Cn1cncn1)c1ccc(Cl)cc1Cl (configuration not stated)
active: [4] 27.8 µM | [10] 5.24 µM
not listed: [7]
inactive: all other assays above

CCNc1nc(Cl)nc(NC(C)(C)C#N)n1
active: [2] 3.97 µM | [5] 30.8 µM | [10] 12.2 µM
not listed: [7]
inactive: all other assays above

CC(C)[C@H](C(=O)O[C@H](C#N)c1cccc(Oc2ccccc2)c1)c1ccc(Cl)cc1
active: [2] 4.81 µM | [10] 3.36 µM
not listed: [7]
inactive: all other assays above

CN(C)C(=O)Nc1cccc(C(F)(F)F)c1
not listed: [7]
inactive: all other assays above

CCCOCC(=Nc1ccc(Cl)cc1C(F)(F)F)n1ccnc1
inactive: [1] | [3] | [5]
active: [2] 20.9 µM | [4] 31.1 µM | [6] 20 µM | [8] 33.8 µM | [9] 38.3 µM | [10] 21.2 µM

CCCOc1nn(C(=O)NS(=O)(=O)c2ccccc2C(=O)OC)c(=O)n1C
not listed: [7]
inactive: all other assays above

COc1ccc(C(=CC(=O)N2CCOCC2)c2ccc(Cl)cc2)cc1OC
active: [6] 7.56 µM
not listed: [7]
inactive: all other assays above

CN1COCN(Cc2cnc(Cl)s2)C1=N[N+](=O)[O-]
not listed: [7]
inactive: all other assays above

CCCCSP(=O)(SCCCC)SCCCC
active: [1] 31.7 µM | [2] 20 µM | [4] 20 µM | [10] 30.6 µM
not listed: [7]
inactive: all other assays above

COc1cc(OC)nc(Sc2cccc(Cl)c2C(=O)O)n1
not listed: [7]
inactive: all other assays above

CC1(C(=O)Nc2ccc(O)c(Cl)c2Cl)CCCCC1
not listed: [5] | [7]
inactive: all other assays above

C#CC(C)(C)NC(=O)c1cc(Cl)cc(Cl)c1
active: [4] 4.25 µM
not listed: [7]
inactive: all other assays above
